In PubChem BioAssay (Tox21):
Records with an inconclusive call do not appear. Activity calls are given as the source filed them. Unless noted, calls come from the whole dose curve; as a rule, active = well fitted curve in the direction sought with a large enough effect in the repeat runs; inconclusive = weak or mixed curves; inactive = no such curve, though single readings can be large; an effect the other way counts as inactive or inconclusive.

Columns and labels:
[1] = A CellTox Green Cytotoxicity Assay to monitor cytotoxicity in HEK293 cells - 16 hour (AID 1224888); note: nearly all actives have a fitted effect of over 35% in size
In short: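 HEK293 cells, 600/well, were preincubated 5 hours and then exposed to compounds at 37 C for up to 40 hours. A cell-impermeant cyanine dye staining dead-cell DNA was read by fluorescence at 0, 8, 16, 24, 32 and 40 h time points.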

[2] = qHTS RealTime-Glo MT Cell Viability Assay in HepG2 cells - 0 hour (AID 1224889); note: nearly all actives have a fitted effect of over 50% in size
In short: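 Real-time, nonlytic viability: 600 HepG2 cells/well mixed with NanoLuc enzyme plus prosubstrate; 5 h settle, compound (DMSO) added by pintool; luminescence monitored over 40 h at 37 C.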

[3] = A CellTox Green Cytotoxicity Assay to monitor cytotoxicity in HepG2 cells - 8 hour (AID 1224890); note: nearly all actives have a fitted effect of over 45% in size
In short: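 HepG2 cells, 600/well, preincubated 5 h with CellTox Green dye, then exposed to Tox21 compounds in DMSO at 37 C for up to 40 h. Dead-cell DNA fluorescence read at the indicated time point.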

[4] = qHTS assay to identify small molecule antagonists of the estrogen receptor alpha (ER-alpha) signaling pathway using the BG1 cell line in the presence of 0.1 nM 17-beta-estradiol - cell viability counter screen (AID 1259241); note: nearly all actives have a fitted effect of over 40% in size
In short: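 Measures cytotoxicity alongside the ER-alpha antagonist readout: VM7Luc4E2 cells, charcoal-stripped serum, 0.1 nM 17beta-estradiol final, 22 hr compound incubation at 37C, CellTiter-Fluor fluorescence.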

[5] = qHTS assay to identify small molecule antagonists of the androgen receptor (AR) signaling pathway using the MDA cell line in the presence of 0.5 nM R1881 - cell viability counter screen (AID 1259242); note: nearly all actives have a fitted effect of over 45% in size
In short: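 MDA-kb2 cells (MMTV-luciferase, AR/GR responsive) were treated with compounds plus 0.5 nM R1881 (final) for 16 hr at 37C, 0% CO2. Viability was then read in the same wells as live-cell protease fluorescence (CellTiter-Fluor, 30 min).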

[6] = qHTS assay to identify small molecule HDAC inhibitors (AID 1259364); note: nearly all actives have a fitted effect of over 45% in size; note: potency is the fitted concentration of half-maximal effect
In short: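 Wild-type HCT-116 cells, plated overnight at 37 C, exposed to compounds 2 hr at 37 C; luminogenic HDAC-Glo substrate then added 30 min at room temperature. Luminescence reports relative endogenous class I/II HDAC activity.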

[7] = qHTS assay to identify small molecule HDAC inhibitors - cell viability counter screen (AID 1259365); note: series mostly up to about 92 µM; nearly all actives have a fitted effect of over 50% in size
In short: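 Following a 2hr exposure of overnight-plated wild-type HCT-116 cells to DMSO-delivered compounds, CellTiter-Glo was added and luminescence recorded after 30min at room temperature.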

[8] = qHTS assay to identify small molecule agonists of the sonic hedgehog signaling (Shh) pathway - cell viability counter screen (AID 1259366); note: nearly all actives have a fitted effect of over 50% in size
In short: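 After a 4hr attachment at 37C, NIH/3T3 cells bearing an integrated Gli1-driven luciferase reporter were dosed with compounds. Treatment lasted 24hr, with the final hour including CellTiter-Fluor for a fluorescence viability measurement.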

[9] = qHTS assay to identify small molecule antagonists of the sonic hedgehog signaling (Shh) pathway - cell viability counter screen (AID 1259367); note: nearly all actives have a fitted effect of over 55% in size
In short: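 Seed 3T3 Gli1-Luc cells at 2,000 per well; incubate 4 hr; add compound in DMSO, then conditioned medium; incubate at 37C with 5% CO2; add CellTiter-Fluor after 23 hr; read fluorescence 1 hr later.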

[10] = qHTS assay to identify small molecule agonists of the sonic hedgehog signaling (Shh) pathway (AID 1259368; calls by dose curve;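 note: NIH/3T3-derived 3T3Gli1-Luc cells carrying a stable Gli1-driven firefly luciferase reporter; series mostly up to about 92 µM; nearly all actives have a fitted effect of over 15% in size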)
In short: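 NIH/3T3-derived 3T3Gli1-Luc cells with stably integrated Gli1-driven firefly luciferase, 2,000 cells/well, compounds added after 4 hr. Incubated 24 hr at 37C, 5% CO2; luminescence read after 30 min with luciferase reagent at room temperature.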

[11] = qHTS assay to identify small molecule antagonists of the sonic hedgehog signaling (Shh) pathway (AID 1259369; calls by dose curve; note: nearly all actives have a fitted effect of over 45% in size)
In short: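 NIH/3T3-derived Gli1-Luc reporter cells plated 4 h, dosed with compound, then stimulated with conditioned medium for 24 h at 37 C. Firefly luciferase luminescence read after 30 min with detection reagent at room temperature.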

[12] = target: Estrogen receptor beta (Homo sapiens) (UniProt Q92731); experiment: qHTS assay to identify small molecule agonists of the estrogen receptor beta (ER-beta) signaling pathway (AID 1259377; active = well fitted activation curve with a large enough effect in the signal ratio in the repeat runs, not every such curve was filed as active; the % refers to the signal ratio)
In short: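 In HEK293T cells bearing a UAS-beta-lactamase reporter under ER-beta control, DMSO-delivered compounds were incubated for 16 hr at 37C. Activity was detected as fluorescence 2 hours after LiveBLAzer B/G FRET substrate addition.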

[13] = target: Estrogen receptor beta (Homo sapiens) (UniProt Q92731); experiment: qHTS assay to identify small molecule antagonists of the estrogen receptor beta (ER-beta) signaling pathway (AID 1259378; active = well fitted inhibition curve with a large enough effect in the signal ratio in the repeat runs, not every such curve was filed as active; the % refers to the signal ratio)
In short: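 ER-beta-UAS-bla HEK293T cells in 2% charcoal-stripped FBS medium treated with compound plus 1nM final 17-beta-estradiol for 16 hr at 37C. Beta-lactamase reporter read by FRET substrate fluorescence after 2 hours at room temperature.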

[14] = qHTS assay to identify small molecule agonists of the androgen receptor (AR) signaling pathway in the presence of an antagonist - cell viability counter screen (AID 1259379);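 note: MDA-kb2 human breast cancer cells carrying an MMTV luciferase reporter; series mostly up to about 92 µM; nearly all actives have a fitted effect of over 25% in size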
In short: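 MDA-kb2 cells (MMTV-luciferase, AR/GR), 3,000/well, 5 h attachment, then 3.0 µM nilutamide (final) and compounds at 15 concentrations. Viability by CellTiter-Fluor fluorescence after 16 h at 37 °C, 0% CO2, in the reporter wells.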

[15] = qHTS assay to identify small molecule agonists of the estrogen receptor beta (ER-beta) signaling pathway - cell viability counter screen (AID 1259380); note: nearly all actives have a fitted effect of over 30% in size
In short: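 ER-beta-UAS-bla HEK293T cells in medium with 2% charcoal-stripped FBS, pre-incubated 6 hr, then treated 16 hr at 37C. Cytotoxicity read in the same wells by CellTiter-Glo luminescence after 30 min at room temperature.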

[16] = qHTS assay to identify small molecule antagonists of the estrogen receptor beta (ER-beta) signaling pathway - cell viability counter screen (AID 1259382); note: series mostly up to about 92 µM; nearly all actives have a fitted effect of over 55% in size
In short: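 ER-beta-UAS-bla HEK293T cells in 2% charcoal-stripped FBS medium, treated with compound plus 1 nM 17-beta-estradiol for 16 h at 37C. Viability read by CellTiter-Glo luminescence after 30 min at room temperature in the same wells.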

[17] = qHTS assay to identify small molecule phospholipidosis (PLD) inducers (AID 1259344; active = well fitted curve in the direction sought with a large enough effect; an effect the other way counts as inactive or inconclusive)
In short: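 Quantitative HTS in HepG2: compound plus LipidTOX Red dye for 24 h, paraformaldehyde fixation with Hoechst 33342, widefield high-content imaging; amiodarone as positive and DMSO as negative control.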

[18] = target: Androgen receptor (Homo sapiens) (UniProt P10275); experiment: qHTS assay to identify small molecule antagonists of the androgen receptor (AR) signaling pathway using the MDA cell line in the presence of 0.5 nM R1881 (AID 1259243); note: nearly all actives have a fitted effect of over 50% in size
In short: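 MDA-kb2 cells (MMTV-luciferase, responsive to AR and GR) at 3,000/well, rested 5 h at 37C, 0% CO2, then given compounds plus 0.5 nM R1881 (final) for 16 hr. Luciferase read with ONE-Glo after 30 min at room temperature.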

[19] = target: Androgen receptor (Homo sapiens) (UniProt P10275); experiment: qHTS assay to identify small molecule agonists of the androgen receptor (AR) signaling pathway in the presence of an antagonist (AID 1259381; calls by dose curve; note: nearly all actives have a fitted effect of over 15% in size)
In short: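 MDA-kb2 cells carrying MMTV-luciferase (AR/GR responsive), 3,000 cells/well, co-treated with 3.0 uM nilutamide final. Compounds at 15 concentrations, 16 hr at 37C without CO2. Luciferase luminescence read after 30 min with ONE-Glo.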

[20] = target: Estrogen receptor (Homo sapiens) (UniProt P03372); experiment: qHTS assay to identify small molecule antagonists of the estrogen receptor alpha (ER-alpha) signaling pathway using the BG1 cell line in the presence of 0.1 nM 17-beta-estradiol (AID 1259244); note: nearly all actives have a fitted effect of over 50% in size
In short: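 VM7Luc4E2 cells (endogenous full-length ER-alpha, 4×ERE-luciferase), kept 5 days in phenol red-free, charcoal-stripped FBS medium; 4,000 cells/well. Compounds added with 0.1 nM (final) 17beta-estradiol, 22 hr at 37C; luminescence read with ONE-Glo after 30 min.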

Measured: Potency

Sequence of Androgen receptor (Homo sapiens) (P10275 whole entry, looked up): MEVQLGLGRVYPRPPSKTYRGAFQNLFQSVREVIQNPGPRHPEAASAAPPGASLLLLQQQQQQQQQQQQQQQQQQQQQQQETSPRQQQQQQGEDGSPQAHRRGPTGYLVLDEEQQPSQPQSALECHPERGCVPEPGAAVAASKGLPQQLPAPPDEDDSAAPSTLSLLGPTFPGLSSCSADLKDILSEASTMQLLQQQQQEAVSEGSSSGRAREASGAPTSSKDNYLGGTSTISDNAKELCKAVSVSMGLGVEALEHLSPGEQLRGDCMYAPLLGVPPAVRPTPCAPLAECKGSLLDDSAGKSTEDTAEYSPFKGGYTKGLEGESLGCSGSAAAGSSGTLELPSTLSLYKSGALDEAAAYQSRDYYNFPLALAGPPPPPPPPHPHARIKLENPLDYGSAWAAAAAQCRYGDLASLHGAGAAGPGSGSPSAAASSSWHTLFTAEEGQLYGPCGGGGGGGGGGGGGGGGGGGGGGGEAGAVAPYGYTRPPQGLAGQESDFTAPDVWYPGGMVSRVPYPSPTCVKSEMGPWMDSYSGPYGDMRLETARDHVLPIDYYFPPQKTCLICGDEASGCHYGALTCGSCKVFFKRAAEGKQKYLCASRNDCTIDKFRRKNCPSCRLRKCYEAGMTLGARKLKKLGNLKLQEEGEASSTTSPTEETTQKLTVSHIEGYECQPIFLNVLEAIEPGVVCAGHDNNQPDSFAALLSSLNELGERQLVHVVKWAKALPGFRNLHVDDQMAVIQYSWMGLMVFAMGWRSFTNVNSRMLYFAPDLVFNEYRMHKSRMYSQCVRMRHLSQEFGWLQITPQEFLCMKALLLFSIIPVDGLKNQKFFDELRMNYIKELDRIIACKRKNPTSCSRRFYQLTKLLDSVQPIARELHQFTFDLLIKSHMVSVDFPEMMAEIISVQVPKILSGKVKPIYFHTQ
Sequence of Estrogen receptor (Homo sapiens) (P03372 whole entry, looked up): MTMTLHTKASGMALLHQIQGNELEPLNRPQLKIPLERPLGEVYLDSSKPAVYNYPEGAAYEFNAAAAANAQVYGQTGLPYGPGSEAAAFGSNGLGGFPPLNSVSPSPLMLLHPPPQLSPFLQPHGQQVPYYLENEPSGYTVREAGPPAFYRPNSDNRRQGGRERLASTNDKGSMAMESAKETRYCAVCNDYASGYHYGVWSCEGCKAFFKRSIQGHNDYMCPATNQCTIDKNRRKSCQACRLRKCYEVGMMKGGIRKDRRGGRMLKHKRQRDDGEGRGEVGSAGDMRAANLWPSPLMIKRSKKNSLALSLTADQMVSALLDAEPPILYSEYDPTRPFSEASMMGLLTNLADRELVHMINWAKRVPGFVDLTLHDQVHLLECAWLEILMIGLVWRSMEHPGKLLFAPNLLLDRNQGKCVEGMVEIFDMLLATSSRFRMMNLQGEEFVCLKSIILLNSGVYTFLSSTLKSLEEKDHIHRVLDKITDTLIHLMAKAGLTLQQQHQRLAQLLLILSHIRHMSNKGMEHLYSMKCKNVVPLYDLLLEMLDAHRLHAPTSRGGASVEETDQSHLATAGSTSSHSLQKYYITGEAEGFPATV
Sequence of Estrogen receptor beta (Homo sapiens) (Q92731 whole entry, looked up): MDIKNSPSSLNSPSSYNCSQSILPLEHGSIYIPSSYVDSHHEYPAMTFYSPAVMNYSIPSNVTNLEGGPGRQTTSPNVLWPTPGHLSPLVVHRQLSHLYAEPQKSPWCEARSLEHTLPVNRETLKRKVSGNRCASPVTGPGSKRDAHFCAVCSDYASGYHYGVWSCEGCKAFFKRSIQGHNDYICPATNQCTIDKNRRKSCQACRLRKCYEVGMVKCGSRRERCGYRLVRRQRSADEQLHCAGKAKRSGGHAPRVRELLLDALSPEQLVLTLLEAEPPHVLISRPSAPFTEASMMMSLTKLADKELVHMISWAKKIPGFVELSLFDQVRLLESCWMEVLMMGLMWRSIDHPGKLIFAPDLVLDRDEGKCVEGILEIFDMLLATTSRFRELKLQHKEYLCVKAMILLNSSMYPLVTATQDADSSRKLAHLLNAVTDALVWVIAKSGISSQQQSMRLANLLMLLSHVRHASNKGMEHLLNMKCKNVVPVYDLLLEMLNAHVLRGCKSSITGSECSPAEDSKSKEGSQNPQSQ

COC(=O)c1ccccc1Cl
not listed: [17] | [18] | [19] | [20]
inactive: all other assays above

COc1ccc2cc(CCC(C)=O)ccc2c1
not listed: [6] | [16] | [18] | [19] | [20]
inactive: all other assays above

C=CCN1CCc2nc(N)sc2CC1
not listed: [3] | [12] | [13] | [16] | [20]
inactive: all other assays above

C=CC(=O)CC
not listed: [6] | [11] | [17] | [18] | [19] | [20]
inactive: all other assays above

CC(C)OCCO
not listed: [17] | [18] | [19] | [20]
inactive: all other assays above

CC[N+](C)(CC)CC
not listed: [17] | [18] | [19] | [20]
inactive: all other assays above

Cc1nnc(C(=O)NC(C)(C)c2nc(C(=O)NCc3ccc(F)cc3)c(O)c(=O)n2C)o1
not listed: [6] | [18] | [19] | [20]
inactive: all other assays above

C=CC(=O)OCCOCCOCC
not listed: [6] | [11] | [17] | [18] | [19] | [20]
inactive: all other assays above

Cc1nc2ccc(Cl)cc2[nH]1
not listed: [6] | [11] | [17] | [18] | [19]
inactive: all other assays above

CCCCCCC(=O)c1ccccc1
not listed: [12] | [17] | [18] | [19] | [20]
inactive: all other assays above

COc1ccc(Cl)cc1C
not listed: [10] | [16] | [17] | [18] | [19] | [20]
inactive: all other assays above

NCC1CCC(C(=O)Oc2ccc(CCC(=O)O)cc2)CC1 (stereo not drawn)
active: [6] 8.41 µM
not listed: [16] | [18] | [19] | [20]
inactive: all other assays above

CCCCCC(=O)CC
not listed: [12] | [13] | [17] | [18] | [19] | [20]
inactive: all other assays above

CC(=O)/C=C/C=C1/C2CCC(C2)C1(C)C (stereo not drawn)
not listed: [3] | [12] | [13] | [17]
inactive: all other assays above

OCCC(F)(F)C(F)(F)C(F)(F)C(F)(F)C(F)(F)C(F)(F)F
not listed: [6] | [11] | [17] | [18] | [19]
inactive: all other assays above

C/C=C/C(=O)CCCC
not listed: [3] | [17] | [18] | [19]
inactive: all other assays above
